The whole screen tested about 69,000 compounds, of which about 8,600 (12%) showed an effect of 50% or more. What follows is part of a selection rich in strong results, with near analogues and random picks from the rest.
Test system: Plasmodium berghei
Assay: Screen against P. berghei liver stage (PbLuc), transformed with Luciferase, at 10uM
Type: functional, HepG2
Settings: tested at 10 uM

Row | SMILES | INHIBITION
1 | COc1ccc(-c2nnc(SC(C)C(N)=O)[nH]2)c(OC)c1 (stereo not given) | 18.3%
2 | Cc1cccc(CN2CC3(CCN(C4CCOC4)CC3)OCC2=O)n1 (stereo not given) | 5.56%
3 | Cc1cccc(OCC(=O)N(Cc2ccncc2)C2CC2)c1 | 31.3%
4 | N#Cc1c(F)cccc1Nc1cnn(CC(O)CN2CCOCC2)c1 (stereo not given) | 44.9%
5 | CC(C)c1nccc(CN2CCC(c3nc4ccccc4n3C)CC2)n1 | 52.6%
6 | Cc1cnc(N2C[C@H]3CCCC(N(C)Cc4ccccn4)[C@H]3C2)nc1 (stereo not given in full) | 55.7%
7 | CCN(CC)C(=O)c1nnsc1-c1ccc(Cl)cc1 | 33.9%
8 | COC1(CNC(=O)c2ccc(F)c(F)c2)CCSC1 (stereo not given) | 29.6%
9 | Cc1ccc(CC2COCCN(S(=O)(=O)c3ccccc3)C2)nc1 (stereo not given) | 1.62%
10 | CC(C)N1C(=O)C[C@H]2[C@@H]1CCN2C(=O)c1ccco1 | 53.9%
11 | Cc1cccc(=O)n1CCCNc1nc(N(C)C)nc2c1CCNC2 | 10.9%
12 | O=C(C1=COCCO1)N1CC(Oc2nc3c(Cl)cccc3s2)C1 | 74.6%
13 | NC(=O)C(Cc1ccccc1)NS(=O)(=O)Cc1ccccc1Cl (stereo not given) | 9.75%
14 | CCc1nc(NS(=O)(=O)c2ccc(F)cc2C)no1 | -3.16%
15 | CN1CC(=O)N(c2ccsc2)CC12CCN(C(=O)N1CCCC1)C2 (stereo not given) | -5.05%
16 | CCOc1ccc(CN(C)C(=O)c2nc(N3CCCC3)ncc2Cl)cc1 | 24.8%
17 | Cc1ccc(Oc2c(F)cccc2OC[C@@H](N)CC(C)C)cc1 | 79.6%
18 | CCN(CC1CCOC1)C(=O)c1cc(Cl)c2c(c1)OCO2 (stereo not given) | 56.6%
19 | Cc1cccn2c(=O)cc(CN3CCCC3Cn3cccn3)nc12 (stereo not given) | 65.2%
20 | Cc1cc(C(F)(F)F)c2c(C3CCCN(C(=O)C4CC4)C3)noc2n1 (stereo not given) | 26.8%
21 | CN1CCC/C1=N\S(=O)(=O)c1ccc(NC(=O)c2ccc(Cl)cc2)cc1 | 15.6%
22 | O=C(NCCn1ccnc1)N1CCN(Cc2ccsc2)CC1 | 19.5%

Row | SMILES | INHIBITION
23 | O=C(NCc1cn2cccnc2n1)C1CC(=O)N(Cc2ccccn2)C1 (stereo not given) | 37.6%
24 | c1cnnc(N2CCCC2CNc2ncnc3ccsc23)c1 (stereo not given) | 52.3%
25 | COc1cccc(OC)c1C(C(=O)O)N(C)Cc1c(C)n[nH]c1C (stereo not given) | 53.3%
26 | Nc1cc(N2CCOCC(Cc3ccc4[nH]ccc4c3)C2)ncn1 (stereo not given) | 66.5%
27 | COCc1cccc(CNC(=O)c2c(C)noc2C(C)C)c1 | 42.9%
28 | Nc1nccc(C2CCN(c3cnccn3)C2)n1 (stereo not given) | 30.5%
29 | CCn1cnnc1CNC(=O)N(C)C(C)c1cccs1 (stereo not given) | -41.1%
30 | CC(C)C1=NOC2(CCN(Cc3c[nH]c4ccccc34)CC2)C1 | 75.6%
31 | CC(c1cc(F)ccc1F)N(C)Cc1nc2c(cnn2C)c(=O)[nH]1 (stereo not given) | 16.34%
32 | COc1c(CNCc2ccc(C(=O)N(C)C)cc2)c(C)nn1C | 56.3%
33 | O=C(NCCc1cc(F)ccc1F)NCC(O)C1CC1 (stereo not given) | 14.9%
34 | Cc1ccc(S(=O)(=O)N2CCCC3(CCCN3S(C)(=O)=O)C2)cc1F (stereo not given) | -21.1%
35 | CCN1C[C@@H]2[C@@H](OC)CCN(S(=O)(=O)c3ccccc3F)[C@@H]2C1 | 21.6%
36 | CN1CCN(Cc2cnc3n2CCN(Cc2cccs2)C3)CC1 | 30.7%
37 | NCCc1n[nH]c(=O)n1-c1cccc2ccccc12 | 30%
38 | O=C(c1csc(-c2ccccn2)n1)N1CCCC1Cn1cccn1 (stereo not given) | 38.8%
39 | O=C(c1ncccn1)N1CC[C@H]2OCC[C@@]2(COc2ccccn2)C1 | -1.15%
40 | NC(=O)COc1ccc(C(=O)N2CCCC(n3ccnc3)C2)cc1 (stereo not given) | -19.4%
41 | Cc1nc2cc(C(=O)N3C[C@@H](C(=O)O)[C@H](C4CC4)C3)ccc2[nH]1 | 29.8%
42 | Cc1ccc(C(=O)NC2CCN(C(=O)Nc3ccccn3)CC2)o1 | -1.58%
43 | Cc1nc(N2CCOCC2)sc1C(=O)NCC(C)(C)N1CCCCC1 | -4.87%
44 | Nc1nc(CCC(=O)N2CCOC(CC3CCCCC3)C2)cs1 (stereo not given) | 85.1%

Row | SMILES | INHIBITION
45 | CCC(O)CN1CCN(C(=O)c2cc3ccccc3n2CC)CC1 (stereo not given) | 1.75%
46 | Cc1ccc(C(C)N(C)Cc2nc3c(cnn3C)c(=O)[nH]2)cc1 (stereo not given) | 52.1%
47 | Cc1cc(C)n(CC2CCCN2C(=O)CCNc2ncccn2)n1 (stereo not given) | -9.4%
48 | Cc1c(NC(=O)CN2CCC(Oc3cnccn3)CC2)cnn1C | 0.696%
49 | Cc1noc(CCNC(=O)NCc2ccc(OC3CCCC3)cc2)n1 | -33.4%
50 | O=C(CCc1nc(C2CC2)no1)c1ccccc1 | -12.2%
51 | CN(C)C(=O)CN1CCO[C@H]2CN(Cc3ccoc3)C[C@H]21 | 31.2%
52 | COc1ncccc1CNC(=O)NCCNS(C)(=O)=O | -9.37%
53 | Cc1ccc(Sc2nccn(C)c2=O)cc1 | -53.1%
54 | CC(=O)N1C[C@@H](c2ccsc2)[C@@H]2CN(Cc3ccccc3C)CC[C@@H]21 | 64.9%
55 | CC(C)(C)n1ncc2c1NC(=O)CC2c1ccc(C#N)cc1 (stereo not given) | -1.04%
56 | Cc1ccc(N2CC[C@]3(O)CCN(CCN4CCCC4=O)C[C@@H]3C2)nn1 | -2.25%
57 | CNc1ccc(CC2CCCN(C(=O)c3cccc(C)n3)C2)nn1 (stereo not given) | 45.6%
58 | O=C(c1cc(Cl)c2c(c1)OCCCO2)N(CC1CCOC1)C1CC1 (stereo not given) | 30.9%
59 | c1ccc(Cc2noc(CN3CCCC3Cn3cccn3)n2)cc1 (stereo not given) | 1.78%
60 | Cn1ncc2c1C(COCC1CC1)CN(Cc1ccco1)C2 (stereo not given) | 20.6%
61 | Cc1cc2cc(CNC3CCN(CC4CCOC4)CC3)oc2cc1C (stereo not given) | 48.5%
62 | CN(C)c1cc(C(=O)N2CCN(c3cc(C#N)ccn3)CC2)ccn1 | -8.95%
63 | COc1ccc(C(C)Nc2ncc(C(N)=O)cc2Cl)cc1OC (stereo not given) | -59.5%
64 | CN1CCC(c2cccc(Cc3ccc(C(F)(F)F)cc3)n2)CC1 | 85.7%
65 | COc1ccc2c(c1)CCCN2C(=O)CN1CCOC(CN(C)C)C1 (stereo not given) | 3.68%
66 | CC(C)=CCC1(CO)CCCN(Cc2nccs2)C1 (stereo not given) | -21.1%

Row | SMILES | INHIBITION
67 | CN(Cc1cc[nH]n1)C(=O)c1cn(Cc2c(F)cccc2F)nn1 | 19.3%
68 | CN(C)C(=O)CCCS(=O)(=O)Cc1cc(Cl)c2c(c1)OCO2 | 30.6%
69 | CC(C)n1ccnc1CN1CCCN(C(=O)c2cnn(C)c2)CC1 | 10.9165%
70 | CN(CCc1ccccn1)C(=O)C1Cc2ccccc2CN1C (stereo not given) | 20%
71 | Cn1ncc(NCc2cccc(COC(C)(C)C)c2)c(Cl)c1=O | 80.6%
72 | CC(C)c1nccc(C2(c3ccccc3Cl)CCNCC2)n1 | 20.2%
73 | Cc1ccc(C2=CCN(C(=O)C3CCN(C)C(=O)C3)CC2)cc1 (stereo not given) | -14.7%
74 | COc1c(CNCC(O)c2ccccc2)c(C(C)C)nn1C (stereo not given) | 3.73%
75 | CC(=O)Cn1nc(-c2ccccc2F)ccc1=O | 64.2%
76 | CC(C)C(O)CNC(=O)Nc1cnn(C(C)C)c1 (stereo not given) | -4.73%
77 | O=C(c1cccnc1)N1C[C@H]2CN(Cc3cccc(F)c3)C(=O)[C@H]2C1 | -55.2%
78 | Cc1nn(C2CCS(=O)(=O)C2)c(O)c1Cc1ccc(Br)cc1 (stereo not given) | 43.4%
79 | CC(C(=O)N1CCN(Cc2ccncc2)CC1)n1cncn1 (stereo not given) | 4.25%
80 | O=C(c1ccc[nH]1)N1CCc2nnc(Cn3cccc3)n2CC1 | -6.25%
81 | CC(C)NC(=O)N1CCC2(CC(=O)N(c3ccsc3)C2)C1 (stereo not given) | 48.2%
82 | Cc1nc(Nc2cnccn2)cc(C2CCN(c3ncccn3)C2)n1 (stereo not given) | -17.7%
83 | c1ccc(CCN2CCCC2c2cncc(Nc3nncs3)n2)cc1 (stereo not given) | 11.8%
84 | CCN(Cc1cccc2c1OCO2)C(=O)NCCOC | 31.3%
85 | COCCc1noc(CN2CCCC2c2noc(C(C)C)n2)n1 (stereo not given) | 21.8%
86 | CC(C)CCc1nc(CNCC2CCCN2c2cccnn2)cs1 (stereo not given) | 61.3%
87 | Cc1nn(CC(C)C)c(N(C)C)c1CNCc1ccccc1CO | -21.8%
88 | CCOC(C)c1noc(CN2CCN(CC3CCCC3)CC2)n1 (stereo not given) | 28%

Row | SMILES | INHIBITION
89 | CCn1ncnc1CN1CCC(CNC(=O)c2cccc(C)n2)C1 (stereo not given) | 15.4%
90 | NC(=O)CN1C[C@@H](c2ccccc2F)[C@@]2(CCCCC(=O)N2)C1 | 21.95%
91 | COc1ccc(C)cc1-c1csc(N)c1C#N | 1.86%
92 | CN(Cc1ccccn1)C1CCCN(c2cccnn2)C1 (stereo not given) | 7.12%
93 | CN(C)c1ncc(C2Nc3cc(Cl)ccc3C3=NCCCN32)cn1 (stereo not given) | 48.4%
94 | CC(C)Cc1nnc(NCc2ccsc2)o1 | -54.5%
95 | CN(C)c1cc2c(nn1)CCN(C(=O)C1Cc3ccccc3O1)C2 (stereo not given) | 56.4%
96 | CS(=O)(=O)N1CCOCC2(CCN(C(=O)c3ccco3)CC2)C1 | 27.6%
97 | Cc1cnc(C(=O)N2C[C@H]3CN(Cc4cccc(F)c4)C(=O)[C@H]3C2)cn1 | -9.71%
98 | CC1=C(C(=O)N(C)Cc2noc3c2CCCC3)C(C)NC(=O)N1 (stereo not given) | 11.8%
99 | N[C@@H]1CC[C@H](C(=O)NCCn2cc(Cl)cn2)C1 | 60.1%
100 | CCOc1c(Br)cc(C2c3c(n[nH]c3C)N=C3COC(=O)C32)cc1OC (stereo not given) | 72.4%
101 | O=C(CN1CCC(c2nnc(C(F)(F)F)o2)CC1)NCc1ccccc1 | -3.48%
102 | CC(O)CN(Cc1cccc(C(N)=O)c1)c1ccccc1 (stereo not given) | 28.9%
103 | CC(C)C(=O)N1CCC2(CC1)NC(=O)c1ccccc12 | 39.3%
104 | Cc1csc(N2CCN(C(=O)c3cc(C4CC4)[nH]n3)CC2)n1 | 12%
105 | Cn1ccnc1CN1CC[C@H](O)[C@@H](n2ccc(=O)[nH]c2=O)CC1 | 22%
106 | N#Cc1cccc(CN2C[C@H](OCC3CCOCC3)[C@H]3COC[C@H]32)c1 | 19.5%
107 | CCOc1ccc(C(=O)N2CCCC2c2c(C)nn(C)c2OC)cn1 (stereo not given) | -105%
108 | O=S(=O)(Cc1ccccc1)CC(O)Cn1cccn1 (stereo not given) | 34%
109 | O=C(c1ccncc1)N1C[C@@H]2OCCN(CCN3CCCC3)[C@@H]2C1 | 32.2%
110 | CC(C)c1ccc2c(c1)C1(CC(=O)Nc3[nH]ncc31)C(=O)N2C (stereo not given) | 17.7%
